Algae TAG accum: inducers of TAG accumulation in Chlamydomonas, primary screen, qHTS, Chlamydomonas reinhardtii | AID 1159537, 2015 | calls only at 10 µM (by protocol) | Nile Red fluorescence, 72 h | 44,000 compounds, 0.84% hits; call rule not given here;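 note: hits raise Nile Red signal meaning more stored TAG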
Numbers without * were called inactive; i = inactive; + = active, no number. The full list was thinned out, with hits kept by preference.

SMILES	Algae TAG accum
C1=CC2CC1CC2CN1CCN(Cc2ccccn2)CC1 (configuration not stated)	i
Cc1cc(Cl)ccc1OCCN1CCNCC1	i
C=CCc1cc(Cl)ccc1OCCN1CCN(C)CC1	+
CC(=O)N1CCN(C2CCCCCC2)CC1	i
Cc1oc(C(C)(C)C)c(COc2ccccc2)c1C(=O)O	i
c1ccc(OCCCN2CCOCC2)cc1	i
c1ccc(CN2CCN(C3CC4CCC3C4)CC2)cc1 (configuration not stated)	+
CC1CCN(S(=O)(=O)c2ccc(NC(=O)c3cccc([N+](=O)[O-])c3)cc2)CC1	+
CN1CCC(N(C)Cc2cccs2)CC1	i
CC(=O)c1cc2c(cc1NC(=O)C(F)(F)Cl)OCO2	i
CCN(CC)c1ccc(CN2CCN(C)CC2)cc1	i
O=C1C2C(C(=O)N1c1nccs1)C1C=CC2C12CC2 (configuration not stated)	i
O=C(Nc1ccc([N+](=O)[O-])cc1)c1cc(I)ccc1Cl	i
O=[N+]([O-])c1ccc(CN2CCN(C3CC4CCC3C4)CC2)cc1 (configuration not stated)	+
CCCCOc1ccc(NC(=O)C2CC2)cc1	i
O=C(Nc1ccccc1)c1cc(S(=O)(=O)N2CCCCC2)ccc1Cl	i
CCSc1ccc(C(=O)Nc2ccc(Cc3ccncc3)cc2)cc1[N+](=O)[O-]	+
CCN(Cc1ccccc1)C(=O)C1CCNCC1	i
CCOc1ccc(C(=O)N2CCN(CC)CC2)cc1	i
CCOc1cccc(OCCN2CCOCC2)c1	i
CC1CCC(N2CCN(c3ccccc3)CC2)C1 (configuration not stated)	+
O=C(NC1C=CS(=O)(=O)C1)c1ccc([N+](=O)[O-])cc1 (configuration not stated)	i
Cc1ccc(N2CCN(C3C4CC5CC(C4)CC3C5)CC2)cc1 (configuration not stated)	i
NC(=O)C1CCN(CC2CC3C=CC2C3)CC1 (configuration not stated)	i
Cc1cc(C)c(C)c(C(=O)O)c1C	i
SMILES	Algae TAG accum
Cc1ccc(OCCOCCN2CCN(C)CC2)c(I)c1	+
CCN(CC)S(=O)(=O)c1cc(C(=O)Nc2ccc(Cl)cn2)ccc1Br	i
CC(C)c1ccccc1NC(=O)CSc1nnc(COc2ccc3c(c2)CCCC3)o1	i
Cc1ccc(-c2cnc3ccccc3n2)cc1[N+](=O)[O-]	i
Clc1ccc(OCCOCCN2CCOCC2)c(Br)c1	+
CC(SCc1ccccc1)C(=O)NCc1ccc(Cl)cc1 (configuration not stated)	i
O=[N+]([O-])c1cccc(CN2CCN(C3CCCC3)CC2)c1	i
CCN(CC)CC#CC(O)c1ccccc1 (configuration not stated)	i
O=C(CCCc1ccccc1)Nc1ccc(S(=O)(=O)N2CCCC2)cc1	i
CC1CCCCN1S(=O)(=O)c1ccc(C(=O)Nc2ccc([N+](=O)[O-])cc2)cc1 (configuration not stated)	i
Clc1ccccc1-c1nnc(-c2ccccc2)o1	+
NC(=O)c1ccc(NC(=O)Nc2ccccc2)cc1	i
Clc1cccc(N2CCN(Cc3cccs3)CC2)c1	i
O=C(NC1CCCCCCC1)c1c(Cl)cccc1Cl	i
COc1ccc(N(CC(=O)Nc2cccc(SC)c2)S(C)(=O)=O)c(OC)c1	i
Cc1cc(OCC(=O)N2CCN(c3ccccc3)CC2)ccc1Cl	i
Cc1cc(C)c(OCCCN2CCCC2)c(C)c1	i
CN1CCN(C2Cc3ccccc3C2)CC1	i
CC(=O)Nc1ccc(OCC(=O)Nc2cc(Cl)cc(Cl)c2)cc1	+
O=C(Nc1ccccc1C(=O)NCc1ccccc1)c1ccccc1F	i
O=C(NCCc1ccccc1)C1CCN(Cc2ccccc2Cl)CC1	i
Cc1ccc(C(=O)c2ccc(N3CCN(C)CC3)c(F)c2)cc1C	+
CC(=O)C1=C(O)C(=O)NC1c1ccc(F)cc1 (configuration not stated)	i
O=C(NCc1ccco1)C(=O)NC1CCCCCC1	i
Cc1ccnc(NS(=O)(=O)c2ccc(Cl)cc2)c1	i
SMILES	Algae TAG accum
COc1ccc(CNC(=O)CN(c2ccccc2OC)S(=O)(=O)c2ccccc2)cc1	i
O=C(c1ccco1)N1CCN(c2ccc([N+](=O)[O-])c(NCCc3ccccc3)c2)CC1	i
COc1ccc(CN(C)C2CCCCC2)c(C)c1C	+
CCOc1ccccc1C(=O)NC1CCC(NC(=O)c2ccccc2OCC)CC1 (configuration not stated)	i
Oc1ccccc1CNCCC12CC3CC(CC(C3)C1)C2	+
O=C(NCc1ccco1)/C(=C\c1cccnc1)NC(=O)c1ccco1	i
COc1cc([N+](=O)[O-])ccc1NC(=O)c1ccc(C)c(C)c1	i
Cc1ccc(CN2CCC(C(=O)N3CCN(c4ccccc4F)CC3)CC2)cc1	i
